In PubChem BioAssay AID493170 (National Center for Advancing Translational Sciences (NCATS), 2011):
Results filed as inconclusive are left out. Entries that show only a call come without a potency. Calls of active or inactive are those of the source. The call rests on the fitted dose curve; in most records, active means well fitted inhibition curve with a large enough effect; inconclusive means small, poorly fitted or top-dose-only effect, or effect the other way; inactive means flat fitted curve, though single readings scatter.
Further: nearly all actives have a fitted effect of over 50% in size.
Potency means the concentration at half of the fitted maximal effect.

Each molecule was assayed against Ubiquitin carboxyl-terminal hydrolase 2 (Homo sapiens) (UniProt O75604) (assay: Ub-rhodamine 110 based assay for inhibitors Ubiquitin-specific Protease USP2a). Settings: USP2a Ub-rhodamine110 cleavage, fluorescence; series mostly up to 38.3 µM.
Chain of Ubiquitin carboxyl-terminal hydrolase 2 (Homo sapiens) (O75604 whole entry, looked up): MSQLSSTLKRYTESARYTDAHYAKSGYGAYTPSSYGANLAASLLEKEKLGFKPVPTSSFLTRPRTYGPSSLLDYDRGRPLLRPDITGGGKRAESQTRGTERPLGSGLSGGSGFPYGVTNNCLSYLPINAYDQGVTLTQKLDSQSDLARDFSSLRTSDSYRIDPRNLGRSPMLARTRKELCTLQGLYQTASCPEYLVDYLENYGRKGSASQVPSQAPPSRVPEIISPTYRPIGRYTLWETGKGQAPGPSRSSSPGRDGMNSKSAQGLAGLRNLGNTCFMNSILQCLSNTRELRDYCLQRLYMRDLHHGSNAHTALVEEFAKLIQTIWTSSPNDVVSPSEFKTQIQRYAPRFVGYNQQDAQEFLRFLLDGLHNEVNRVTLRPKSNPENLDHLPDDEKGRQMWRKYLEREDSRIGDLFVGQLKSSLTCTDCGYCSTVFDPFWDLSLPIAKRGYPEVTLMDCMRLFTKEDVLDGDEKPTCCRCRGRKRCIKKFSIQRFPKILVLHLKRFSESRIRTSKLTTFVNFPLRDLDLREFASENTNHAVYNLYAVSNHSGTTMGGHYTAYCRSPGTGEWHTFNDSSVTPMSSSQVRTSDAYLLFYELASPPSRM
In short: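 5 nM USP2a preincubated with compounds for 30 min at RT in 20 mM Tris-HCl pH 8.0, 2 mM CaCl2, 2 mM beta-mercaptoethanol, 0.05% CHAPS. Cleavage of 150 nM Ub-rhodamine 110 read kinetically (Ex 485/Em 531) for 7 min.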
CCCn1c(NC(=O)c2ccc(Br)cc2)nc2ccccc21 was tested, and the Potency was “inactive”.
For COC(=O)c1[nH]c2ccc(C)cc2c1NC(=O)CN1CCCc2ccccc21, the Potency was “inactive”.
With Cc1c2c(=O)n(-c3nc4ccccc4s3)nc-2cc(O)n1Cc1ccccc1 the Potency was 6.31 µM (active).
With O=C(CCSCc1ccc(Cl)cc1)NCCc1ccccc1 the Potency was “inactive”.
In the case of O=C(Nc1ccccc1)Nc1snnc1C(=O)Nc1cccc(O)c1, the Potency is reported as 10 µM (active).
CCOC(=O)Cn1c(=O)oc2cc(S(=O)(=O)Nc3cc(Cl)ccc3OC)ccc21 was tested, and the Potency was “inactive”.
In the case of CCCn1c(N2CCN(Cc3cccc(C)c3)CC2)nc2c1c(=O)[nH]c(=O)n2C, the Potency is reported as “inactive”.
For COC(=O)c1[nH]c2ccccc2c1NC(=O)CN1CCCc2ccccc21, the Potency was “inactive”.
In the case of CN1CCN(CCCCOc2ccc(F)cc2)CC1, the Potency is reported as “inactive”.
In the case of Cc1ccc(-c2c(C#N)c(N)nc3c2CCCCC3)o1, the Potency is reported as “inactive”.
In the case of O=C(N/N=C/c1ccc(-c2ccc(S(=O)(=O)Nc3ncccn3)cc2)o1)c1cc2ccccc2cc1O, the Potency is reported as 4.47 µM (active).
With O=[N+]([O-])c1cc(-c2nnc(Nc3ccccc3)c3ccccc23)ccc1N1CCOCC1 the Potency was “inactive”.
With CCCCCCCCCCOC(=O)Cn1c(COc2ccc(OC)cc2)[n+](C)c2ccccc21 the Potency was “inactive”.
CC(CN1CCCCC1)OC(=O)c1ccc(Cl)cc1 (configuration not stated) was tested, and the Potency was “inactive”.
CNc1nc(OCCNC(=O)Nc2ccccc2)nc(N2CCOCC2)n1 was tested, and the Potency was “inactive”.
For CCOC(=O)N1CCN(CC(=O)n2c(C)c(C)c3ccccc32)CC1, the Potency was “inactive”.
In the case of CCOC(=O)c1[nH]c2ccc(OC)cc2c1NC(=O)CCN1CCC(C)CC1, the Potency is reported as “inactive”.
